This passage reports activity change, negative = inhibition and activity, negative = inhibition results from PubChem BioAssay (NCATS).

Records with an inconclusive call do not appear. Active and inactive are the calls of the source. The call rests on the fitted dose curve; in most records, active means well fitted curve in either direction with a large enough effect (not every such curve was filed as active); inconclusive means small, poorly fitted or top-dose-only effect, or another doubt; inactive means flat fitted curve, though single readings scatter.
On the % scale 0 is the no-effect control and ±100 the full control effect.

One test can be described thus: NFAT Signaling Pathway (AID 444).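 Further: carbachol stimulus at about its EC50 of 1 µM final.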 To be noted: Jurkat NFAT-bla M1, carbachol, beta-lactamase ratio, 5 h; at 17.2 µM (top of the series) unless noted. The procedure, abridged: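 Read-out: CCF4 FRET ratio (460 nm/530 nm) after 1 h RT dye loading, used for %activity and AC50 from titration series. Cells: Jurkat NFAT-β-lactamase/M1 line, treated with compound plus 1 uM carbachol for 5 h, 37 °C.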
Consider `Cn1c(NCc2cccnc2)nc2c1c(=O)n(Cc1ccccc1F)c(=O)n2C`, for which the activity change, negative = inhibition was -10.3% (inactive).
On the same count and under the same terms, to `N#Cc1nc(COc2ccccc2F)oc1NCCCn1ccnc1` belongs -21.7% (inactive); to `Cc1occc1C(=O)OCC(=O)Nc1ccc(F)cc1`, 1.22% (inactive); to `CCOC(=O)CNS(=O)(=O)c1cc(-c2nn(C)c(=O)c3ccccc23)ccc1C`, -12.6% (inactive).
On the same count and under the same terms, to `CC1(C)CC(=O)C=C(NCCO)C1` belongs 2.7% (inactive); to `O=c1oc2c(CN3CCCCC3)c(O)ccc2c2c1CCCCC2`, -25.5% (inactive).
In the case of `COc1cccc(C2C(C(=O)c3cc4ccccc4o3)=C(O)C(=O)N2CCN(C)C)c1OC` (stereo not given), the activity change, negative = inhibition is 1.15% (inactive).
For `c1ccc(-c2nc(NCC3CCCO3)c3ccccc3n2)nc1` (stereo not given), the activity change, negative = inhibition was -27.7% (inactive).
On the same count and under the same terms, to `O=C(CSc1nnc(-c2ccccc2)c(-c2ccccc2)n1)N1CCOCC1` belongs 0.00472% (inactive); to `O=C(NCCO)C1(c2ccccc2)CCCC1`, -7.5% (inactive).
Take `Cc1ccc(N(CC(O)CN(C)C)S(=O)(=O)c2ccccc2)cc1` (stereo not given): the activity change, negative = inhibition is -10.3% (inactive).
On the same count and under the same terms, next, `Cc1cc(C)n(C(=O)CN2C(=O)CCC2=O)n1`: 0.324% (inactive); `COc1cccc(C2/C(=C(/O)c3cnn(-c4ccccc4)c3C)C(=O)C(=O)N2CCN(C)C)c1` (stereo not given): -7.78% (inactive).
Still for that read-out and setting: next, `Nc1ccc2c3c(cccc13)CC2`: 11.5% (inactive).
The same measure, in the same setting: to `CC(O)CNc1nc2c(c(=O)n(C)c(=O)n2C)n1Cc1cccc(C(F)(F)F)c1` (stereo not given) belongs 4.56% (inactive).
With `S=c1[nH]nc(-c2ccccc2)n1Cc1ccccc1`, the activity change, negative = inhibition was -11.2% (inactive).
On the same count and under the same terms, to `CCCCC(CCC(=O)Nc1ccc(C(=O)OCC)cc1)C(=O)O` (stereo not given) belongs 8.16% (inactive); to `N#C/C(=C\c1c(N2CCC(C(N)=O)CC2)nc2ccccn2c1=O)S(=O)(=O)c1ccccc1`, 29.6% (inactive); to `Cc1nnc2n(-c3ccccc3)c(=O)c3c4c(sc3n12)COC(C)(C)C4`, -10.7% (inactive).
The same measure, in the same setting: next, `Clc1ccc(-n2ncc3c(NCCCn4ccnc4)ncnc32)cc1`: -6.43% (inactive); `CCOC(=O)CSc1nc(C)c(C(C)=O)cc1C#N`: -3.61% (inactive).
On to `Cc1cc(=O)oc2c(CN3CCN(C)CC3)c(O)c(Cl)cc12`, for which the activity change, negative = inhibition is 25% (inactive).
The same measure, in the same setting: next, `COC(=O)c1[nH]c(C)c(/C(O)=C2\C(=O)C(=O)N(CCN3CCOCC3)C2c2cccnc2)c1C` (stereo not given): -7.81% (inactive); `CCOc1ccc2nc(NC(NC(C)=O)(C(=O)OC)C(F)(F)F)sc2c1` (stereo not given): 0.18% (inactive); `COc1ccc(C(C)=O)cc1CSCCC(=O)O`: 2.2% (inactive).
The same measure, in the same setting: next, `CCC(c1c(C)n(C)n(-c2ccccc2)c1=O)c1c(C)n(C)n(-c2ccccc2)c1=O`: 9.43% (inactive).
Same read-out and setting: to `CCCCOc1ccccc1/C=c1/sc2nc(-c3oc4ccccc4c3C)nn2c1=O` belongs -23.5% (inactive); to `COc1ccc(OC)c(N=C(C)C2=C(O)COC2=O)c1`, 0.486% (inactive).
With `CCCCCSc1nc(O)cc(=O)[nH]1`, the activity change, negative = inhibition is 11.4% (inactive).
Same read-out and setting: to `Cn1c(-n2c(-c3ccco3)nc3ccccc3c2=O)nc2ccccc21` belongs -6.94% (inactive).
Same read-out and setting: next, `CCOc1ccccc1C(=O)NCCCCCC(=O)O`: 2.57% (inactive); `COc1cccc(C(=O)N2CCN(Cc3ccccn3)CC2)c1OC`: 7.94% (inactive); `CC(C)Cc1nc(N2CCOCC2)c(C#N)c2c1COC(C)(C)C2`: -9.76% (inactive).
`c1ccc2c(c1)[nH]c1c(N3CCSCC3)ncnc12`: the activity change, negative = inhibition is -20.2% (inactive).
In the case of `COC(=O)COc1ccc(Oc2nc(SC)nc(N(C)C)n2)nn1`, the activity change, negative = inhibition was 4.35% (inactive).
On the same count and under the same terms, to `Cc1cc(=O)oc(C)c1C(=O)NCC1CCCO1` (stereo not given) belongs -0.802% (inactive); to `Cc1ccc2cc(CN(C(=O)c3ccco3)c3ccccc3)c(=O)[nH]c2c1`, 2.15% (inactive); to `Fc1ccc(OCCOCCNCC2CCCO2)cc1` (stereo not given), -14.1% (inactive).
Same read-out and setting: next, `CCN1C(=O)CC(N2CCN(c3ccc(OC)cc3)CC2)C1=O` (stereo not given): 1.19% (inactive); `Cc1cc(=O)[nH]c(COc2ccccc2)n1`: -7.86% (inactive).

The nature of the next test: Stat Signaling Pathway (AID 446).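 Further: ME-180 cervical cancer cells given 40 pM IL-6 alongside compound; SIE-controlled beta-lactamase reporter measured as 460/530 nm FRET emission ratio.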 To be noted: ME-180 (cervical carcinoma) SIE beta-lactamase reporter, IL-6 stimulated, 5 h; at 17.2 µM (top of the series) unless noted. The procedure, abridged:
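Overnight-plated ME-180 cells bearing a STAT Inducible Element beta-lactamase reporter; 5 h co-exposure to compound and 40 pM IL-6; values normalized to 300 pM IL-6 and 125 nM JAK inhibitor controls.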
For `Cn1c(NCc2cccnc2)nc2c1c(=O)n(Cc1ccccc1F)c(=O)n2C`, the activity, negative = inhibition is -20.6% (inactive).
In the case of `N#Cc1nc(COc2ccccc2F)oc1NCCCn1ccnc1`, the activity, negative = inhibition is 5.2% (inactive).
Same read-out and setting: to `Cc1occc1C(=O)OCC(=O)Nc1ccc(F)cc1` belongs -3.3% (inactive); to `CCOC(=O)CNS(=O)(=O)c1cc(-c2nn(C)c(=O)c3ccccc23)ccc1C`, -5.95% (inactive).
The same measure, in the same setting: to `CC1(C)CC(=O)C=C(NCCO)C1` belongs 12.6% (inactive); to `O=c1oc2c(CN3CCCCC3)c(O)ccc2c2c1CCCCC2`, 9.48% (inactive).
Consider `COc1cccc(C2C(C(=O)c3cc4ccccc4o3)=C(O)C(=O)N2CCN(C)C)c1OC` (stereo not given), for which the activity, negative = inhibition was -6.68% (inactive).
Still for that read-out and setting: to `c1ccc(-c2nc(NCC3CCCO3)c3ccccc3n2)nc1` (stereo not given) belongs -6.67% (inactive).
The same measure, in the same setting: to `O=C(CSc1nnc(-c2ccccc2)c(-c2ccccc2)n1)N1CCOCC1` belongs 8.97% (inactive).
The same measure, in the same setting: to `O=C(NCCO)C1(c2ccccc2)CCCC1` belongs 2.26% (inactive).
As for `Cc1ccc(N(CC(O)CN(C)C)S(=O)(=O)c2ccccc2)cc1` (stereo not given), the activity, negative = inhibition is 1.04% (inactive).
Consider `Cc1cc(C)n(C(=O)CN2C(=O)CCC2=O)n1`, for which the activity, negative = inhibition was 3.71% (inactive).
Same read-out and setting: to `COc1cccc(C2/C(=C(/O)c3cnn(-c4ccccc4)c3C)C(=O)C(=O)N2CCN(C)C)c1` (stereo not given) belongs -11.2% (inactive); to `Nc1ccc2c3c(cccc13)CC2`, 7.79% (inactive).
For the compound `CC(O)CNc1nc2c(c(=O)n(C)c(=O)n2C)n1Cc1cccc(C(F)(F)F)c1` (stereo not given), the activity, negative = inhibition was -0.279% (inactive).
As for `S=c1[nH]nc(-c2ccccc2)n1Cc1ccccc1`, the activity, negative = inhibition is 6.25% (inactive).
For `CCCCC(CCC(=O)Nc1ccc(C(=O)OCC)cc1)C(=O)O` (stereo not given), the activity, negative = inhibition is 3.27% (inactive).
The same measure, in the same setting: to `N#C/C(=C\c1c(N2CCC(C(N)=O)CC2)nc2ccccn2c1=O)S(=O)(=O)c1ccccc1` belongs -1.65% (inactive); to `Cc1nnc2n(-c3ccccc3)c(=O)c3c4c(sc3n12)COC(C)(C)C4`, -0.141% (inactive).
For the compound `Clc1ccc(-n2ncc3c(NCCCn4ccnc4)ncnc32)cc1`, the activity, negative = inhibition was -0.823% (inactive).
On the same count and under the same terms, next, `CCOC(=O)CSc1nc(C)c(C(C)=O)cc1C#N`: 6.11% (inactive).
Regarding `Cc1cc(=O)oc2c(CN3CCN(C)CC3)c(O)c(Cl)cc12`, the activity, negative = inhibition is 9.62% (inactive).
On the same count and under the same terms, next, `COC(=O)c1[nH]c(C)c(/C(O)=C2\C(=O)C(=O)N(CCN3CCOCC3)C2c2cccnc2)c1C` (stereo not given): 2.79% (inactive).
Same read-out and setting: to `CCOc1ccc2nc(NC(NC(C)=O)(C(=O)OC)C(F)(F)F)sc2c1` (stereo not given) belongs -4.87% (inactive).
On the same count and under the same terms, to `COc1ccc(C(C)=O)cc1CSCCC(=O)O` belongs 15.2% (inactive).
`CCC(c1c(C)n(C)n(-c2ccccc2)c1=O)c1c(C)n(C)n(-c2ccccc2)c1=O`: the activity, negative = inhibition is 10.1% (inactive).
For `CCCCOc1ccccc1/C=c1/sc2nc(-c3oc4ccccc4c3C)nn2c1=O`, the activity, negative = inhibition is -12.5% (inactive).
On the same count and under the same terms, to `COc1ccc(OC)c(N=C(C)C2=C(O)COC2=O)c1` belongs -3.94% (inactive); to `CCCCCSc1nc(O)cc(=O)[nH]1`, -6.56% (inactive).
Consider `Cn1c(-n2c(-c3ccco3)nc3ccccc3c2=O)nc2ccccc21`, for which the activity, negative = inhibition was 9.91% (inactive).
In the case of `CCOc1ccccc1C(=O)NCCCCCC(=O)O`, the activity, negative = inhibition is 6.07% (inactive).
On the same count and under the same terms, next, `COc1cccc(C(=O)N2CCN(Cc3ccccn3)CC2)c1OC`: 7.75% (inactive); `CC(C)Cc1nc(N2CCOCC2)c(C#N)c2c1COC(C)(C)C2`: 4.57% (inactive).
On the same count and under the same terms, to `c1ccc2c(c1)[nH]c1c(N3CCSCC3)ncnc12` belongs -18.7% (inactive); to `COC(=O)COc1ccc(Oc2nc(SC)nc(N(C)C)n2)nn1`, -4.81% (inactive); to `Cc1cc(=O)oc(C)c1C(=O)NCC1CCCO1` (stereo not given), 1.38% (inactive).
On the same count and under the same terms, next, `Cc1ccc2cc(CN(C(=O)c3ccco3)c3ccccc3)c(=O)[nH]c2c1`: -2.89% (inactive); `Fc1ccc(OCCOCCNCC2CCCO2)cc1` (stereo not given): 21.6% (inactive).
As to `CCN1C(=O)CC(N2CCN(c3ccc(OC)cc3)CC2)C1=O` (stereo not given), the activity, negative = inhibition was 1.34% (inactive).
On the same count and under the same terms, next, `Cc1cc(=O)[nH]c(COc2ccccc2)n1`: -2.52% (inactive).
